Assay results from PubChem BioAssay AID463173 (ICCB-Longwood Screening Facility, Harvard Medical School, 2010).
Screen size: about 52,000 compounds; about 1,700 (3.3%) were called active. The sample holds actives, similar compounds and a random draw of the others, so the mix is not that of the screen. Rule as the data show it: active = survival mostly below about 52% (no sharp cut-off); inactive = mostly above about 56%.

What follows are molecules tested on Wild type (assay: S. aureus survival, RN4220 and DeltatarO strains – OD600, teichoic acid synthesis inhibitors, primary screen (AID 463173)). Settings: S. aureus RN4220 wild type/DeltatarO growth, OD600, 18 h, hits give low values, screened at 18.75 µg/mL (by protocol).

Compound | survival
COc1ccc(NC(=O)CN(c2ccc(C)cc2)S(=O)(=O)c2cccs2)cc1 | 84% (inactive)
CCOC(=O)c1c(-c2ccccc2)csc1NC(=O)c1nc(SCC)ncc1Cl | 97% (inactive)
CCOC(=O)/C(C#N)=N\Nc1ccccc1OC | 105% (inactive)
Cc1cccc(NC(=O)CSc2nc3ccccc3nc2N2CCCCC2)c1C | 70% (inactive)
CCn1c(C(=O)NCc2ccccc2)cc2sc(Cl)cc21 | 2% (active)
C=Cc1ccc(CN2C(=O)N(c3ccc(C)c(C)c3)S(=O)(=O)c3ccccc32)cc1 | 71% (inactive)
Cc1cccc(Cn2nnc3c(=O)[nH]c(C4CCN(C(=O)c5ccc(F)cc5)CC4)nc32)c1 | 29% (inactive)
Cc1cc(NNC(=O)c2ccccc2)nc(NNC(=O)c2ccccc2)n1 | 103% (inactive)
CCN(C(=O)c1cc2c(Cl)nc3ccccc3c2s1)c1cccc(Cl)c1 | 76% (inactive)
S=c1nc[nH]c2c1oc1ccccc12 | 96% (inactive)
CCCc1cc(=O)[nH]c2nnc(SC(C)CC)n12 (configuration not stated) | 80% (inactive)
Cc1ccc2nc(Cl)c3cc(C(=O)NCCCN(C)Cc4ccccc4)sc3c2c1 | -3% (active)
CCOc1ccc(C(=O)N2CCCCC2CCN2CCOCC2)cc1 (configuration not stated) | 88% (inactive)
CCOc1ccc(OCC)c(NC(=O)c2cnc(SC)nc2-c2ccccc2)c1 | 0% (active)
Cc1cc(NCCN(C)C)c2ccccc2n1 | 106% (inactive)
NS(=O)(=O)c1ccc(CCNC(=O)c2ccc3nc(Cc4ccccc4)oc3c2)cc1 | 81% (inactive)
Cc1ccc(OCC(=O)Nc2ccc(C(=O)OCc3cc(=O)n4nc(C5CC5)sc4n3)cc2)cc1 | 81% (inactive)
O=C(Nc1ccc2oc(-c3ccncc3)nc2c1)c1ccccc1Cl | 73% (inactive)
CC(=O)Nc1ccc(NC(=O)Cn2c(=O)ccc3cc(S(=O)(=O)N4CCC(C)CC4)ccc32)cc1 | 91% (inactive)
Cn1cnnc1SCC(=O)Nc1ccc(C#N)cc1 | 71% (inactive)
COc1ccc2c(c1)Cc1sc(NC(=O)c3cccc(F)c3)nc1-2 | 69% (inactive)
COc1ccc2nc3oc(C(=O)NCc4ccccc4OC)cc3cc2c1 | 88% (inactive)
COc1cccc(C(=O)Nc2cc(-c3ccccc3)nn2-c2ccccc2)c1 | 69% (inactive)

Compound | survival
CCOC(=O)C1CCN(c2c(C(=O)c3ccc(OC)cc3)cnc3ccccc23)CC1 | 125% (inactive)
C/C=C/C(=O)Nc1ccc(Cl)c(Cl)c1 | 108% (inactive)
COc1cccc(Nc2sc(C(=O)c3ccc(Cl)cc3)c(N)c2C(=O)NCc2ccc(C)cc2)c1 | 76% (inactive)
COc1ccccc1C(=O)Nc1ccc2nc(N3CCC(C)CC3)cc(C)c2c1 | 0% (active)
Cn1c(=O)n(-c2ccc(F)c(Cl)c2)c(=O)c2sc3ccccc3c21 | 96% (inactive)
CNC(=O)C1CCC(Cn2c(=O)c3sccc3n(CC(=O)N3CCCC3)c2=O)CC1 (configuration not stated) | 77% (inactive)
COc1cccc(C(=O)Nc2cccc(OCc3cc(=O)n4cccc(C)c4n3)c2)c1 | 134% (inactive)
CC1CCN(S(=O)(=O)c2ccc3c(c2)oc(=O)n3CC(=O)O)CC1 | -3% (active)
O=C(Nc1nc2ccc(S(=O)(=O)N3CCCC3)cc2s1)c1cccc(F)c1 | 63% (inactive)
COc1cccc(CNC(=O)c2ccc3c(c2)N(C)C(=O)C2CCCCN32)c1 (configuration not stated) | 68% (inactive)
Cc1ccccc1CN1CCN(CC(=O)NCc2ccccc2Cl)C1=O | 77% (inactive)
Cc1ccc(C)c(N2CCN(S(=O)(=O)c3ccc4oc(=O)c5ncn(C)c5c4c3)CC2)c1 | 81% (inactive)
COc1cc(NC(=O)N2c3ccccc3Sc3ccccc32)cc(OC)c1 | 65% (inactive)
CCc1ccc(-c2cc(C)no2)cc1S(=O)(=O)NCc1ccco1 | 76% (inactive)
Cc1cccc(N2CCN(c3cc(C)nc4c(-c5ccc(Cl)cc5)c(C)nn34)CC2C)c1 (configuration not stated) | 74% (inactive)
Cc1ccc(C(=O)N2CC3(C)CC2CC(C)(C)C3)cc1 (configuration not stated) | 110% (inactive)
C#CCn1c(O)c(N=NC(=O)c2ccncc2)c2cc(Br)ccc21 | 110% (inactive)
COc1ccccc1-c1cc(C(=O)N2CCN(c3ccccc3)CC2)no1 | -10% (active)
NC(=O)c1ccccc1NC(=O)CSc1nc(N)cc(=O)[nH]1 | 111% (inactive)
CCc1cnc2c(c1SCCC(C)C)c(=O)n(C)c(=O)n2C | 79% (inactive)
CC1(N)CCS(=O)(=O)C1 (configuration not stated) | 110% (inactive)
CCOC(=O)c1ccccc1NC(=O)CCOc1ccccc1 | 6% (active)
Cc1cc(C)c(NC(=O)CSc2ccnc(=O)[nH]2)c(C)c1 | 74% (inactive)

Compound | survival
COc1cccc(CNC(=O)CCS(=O)(=O)c2ccc3c(c2)CC(C)N3C(=O)C2CC2)c1 (configuration not stated) | -3% (active)
Cc1ccc(NC(=O)Nc2ccc3nc(N4CCN(C)CC4)cc(C)c3c2)cc1C | 73% (inactive)
CCOc1ccc(Cn2nnc3c(=O)[nH]c(C4CCN(C(=O)c5ccccc5)CC4)nc32)cc1 | 3% (active)
CN(C)c1ccc(CNC(=O)CCCn2ccc3cc(S(=O)(=O)N4CCCC4)ccc32)cc1 | 0% (active)
CCc1nn2c(=O)cc(COC(=O)C(CC)c3ccccc3)nc2s1 (configuration not stated) | 73% (inactive)
COc1ccc(Nc2nnc(-c3ccc(C)c(S(=O)(=O)NCCO)c3)c3ccccc23)cc1C(N)=O | 70% (inactive)
Cc1cc(NC(c2nnc(-c3ccccc3)o2)c2ccccc2F)ccc1Br (configuration not stated) | 9% (active)
Cc1cc(N2CCCCC2)nc2ccc(NC(=O)c3cccc(F)c3)cc12 | 46% (inactive)
CCCCOc1ccc(CNC(=O)c2cnc3sc(N4CCC(C)CC4)nn3c2=O)cc1 | 127% (inactive)
CCC(Oc1ccccc1F)C(=O)Nc1cc(-c2ccccc2)no1 (configuration not stated) | 66% (inactive)
CC(C)(C)OC(=O)N1CCC(c2c(C(=O)NC3CCN(Cc4ccccc4)CC3)cnn2-c2cccc(F)c2)CC1 | 76% (inactive)
COc1ccc(NC(=O)c2c(NC(=O)C(F)(F)F)sc3c2CCCCC3)cc1 | -1% (active)
Cc1cc(C)n(-c2nc3cc(Cl)c(Cl)cc3nc2Nc2ccc(F)cc2C)n1 | 82% (inactive)
CCN(c1ccccc1)S(=O)(=O)c1ccc(NC(=O)c2nc(SC)ncc2Cl)cc1 | 88% (inactive)
O=C(Nc1cc(-c2nc3cc(Cl)ccc3o2)ccc1Cl)c1cccs1 | 79% (inactive)
Cc1ccc(C(=O)COC(=O)CCC(=O)Nc2ccc(Oc3ccccc3)cc2)cc1 | 90% (inactive)
Cc1cc(-n2c(C)nc3ccccc3c2=O)ccc1NC(=O)C(F)(F)F | 69% (inactive)
Cn1c(=O)c2c(-c3ccccc3)n3c(c2n(C)c1=O)C(c1ccco1)Nc1ccccc1-3 (configuration not stated) | 85% (inactive)
COc1ccccc1N1CCN(C(=O)CN2C(=O)COc3ccc(S(=O)(=O)N4CCC(C)CC4)cc32)CC1 | 98% (inactive)
CCOc1ccccc1NC(c1nnc(-c2ccccc2)o1)c1ccc(F)cc1Cl (configuration not stated) | 2% (active)
O=C(CSc1ncc(CO)n1Cc1ccc(Cl)cc1)NCc1ccc(F)cc1 | 14% (active)
CCCCOc1ccc(C2=NC(c3ccncc3)=Nc3ccc(OCC)cc3N2)cc1 | 90% (inactive)
COc1cc(Cl)c(C)cc1NC(=O)CSCc1nc(-c2ccc(OC)c(OC)c2)no1 | 73% (inactive)

Compound | survival
COc1cccc(-c2cc(C(=O)NCc3ccccc3)no2)c1 | 85% (inactive)
Cc1oc(-c2cccc(Cl)c2)nc1CN1CCCC(C(=O)NCc2ccc(F)cc2)C1 (configuration not stated) | 64% (inactive)
CC1=C(C(=O)Nc2ccccc2)C(c2ccc(C)o2)NC(=S)N1 (configuration not stated) | 109% (inactive)
CCN(C(=O)c1cc2c(s1)-c1ccccc1OC2)c1cccc(C(F)(F)F)c1 | 14% (active)
COC(=O)c1sccc1S(=O)(=O)N(CC(=O)Nc1cccc(C)c1C)c1ccc(C)c(C)c1 | 69% (inactive)
CCc1ccccc1NC(=O)c1ccc(Cn2nc(N3CCN(c4ccccc4)CC3)ccc2=O)o1 | 70% (inactive)
O=c1cc(O)n(-c2ccccc2)c(=S)[nH]1 | 99% (inactive)
Cc1ccc(-n2nnc3c(sc4nc(C)c(C)cc43)c2=O)cc1Cl | 84% (inactive)
COc1cc(NC(=O)Cn2nc(C(F)(F)F)c3c2CCCC3)c(OC)cc1Cl | 87% (inactive)
CCOC(=O)c1c(NC(=O)c2ccccc2OCC)sc2c1CCC(CC)C2 (configuration not stated) | -1% (active)
Cc1ccc2sc(N(Cc3cccnc3)C(=O)CCS(=O)(=O)c3ccccc3)nc2c1C | 1% (active)
Cc1ccccc1Cn1c(CCCNC(=O)C2CCCCC2)nc2ccccc21 | 101% (inactive)
CCOC(=O)c1c(C(=O)CSc2ncc(-c3ccc(F)cc3)n2Cc2ccco2)sc2c1CCCC2 | 116% (inactive)
COc1ccccc1C(=O)Nc1ccc(-c2cc(C(F)(F)F)nn2-c2ccccc2)cc1 | 39% (inactive)
Cc1oc(-c2ccc(Cl)cc2)nc1CN1CCCC(C(=O)NCc2ccccc2)C1 (configuration not stated) | 88% (inactive)
CC(C)(C)C(=O)NCCc1nc2ccccc2n1CCCCOc1ccccc1 | 79% (inactive)
Cc1c(Cl)ccc2sc(N3CCN(C(=O)CS(=O)(=O)c4ccccc4)CC3)nc12 | 124% (inactive)
Cc1nc2ccn(Cc3cccs3)c(=O)c2cc1C(=O)NCc1ccccc1 | 73% (inactive)
CC1=C(c2ccc(Cl)cc2)S(=O)(=O)N=C1N1CCC(C(=O)NCCc2ccco2)CC1 | 55% (inactive)
COc1ccc(CNS(=O)(=O)c2cc(Br)cc3c2N(C(C)=O)C(C)C3)cc1 (configuration not stated) | 138% (inactive)
Cc1cc(C)cc(NS(=O)(=O)c2ccc3c(c2)NC(=O)C(C)S3)c1 (configuration not stated) | 12% (active)
COc1ccccc1C(=O)n1nc(-c2ccccc2)nc1NCc1ccc(Cl)cc1 | 66% (inactive)
CN(C)CCN(Cc1ccccc1)S(=O)(=O)c1ccc2[nH]c(=O)ccc2c1 | 76% (inactive)
